Results as given in the supplement of paper PMC7530171.
Structures can show the parent of a compound that is named as a salt. ± gives the standard deviation.

These compounds were tested on THP-1 macrophages infected with Mycobacterium tuberculosis H37Rv (assay: intracellular M.tb growth inhibition relative to DMSO (0) and 4 uM bedaquiline (100); higher = stronger inhibition of intracellular bacterial growth). Settings: 10 µM; 4 days.
Protocol: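 OICR kinase inhibitor library screened in duplicate at 10 uM against THP-1 macrophages (PMA-differentiated) infected with M. tuberculosis H37Rv-pTEC27 (tdTomato RFP), 4 days at 37 C. Rows with complete host cell loss (placeholder inhibition 0, cell loss 100) were removed.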
For CC(C)(C)n1nc(-c2cccc3ccccc23)c2c(N)ncnc21 [1-Naphthyl PP1], the “intracellular M.tb growth inhibition” value was 21.2 ± 3.2%. For Nc1nc(OCC2CCCCC2)c2[nH]cnc2n1, the “intracellular M.tb growth inhibition” value was -15.1 ± 19%. For Cc1ccc(NC(=O)c2cccc(N(C)C)c2)cc1NC(=O)c1ccc(O)cc1, the “intracellular M.tb growth inhibition” value was 36 ± 37%. NC(=O)c1ccc(N(C(N)=O)c2c(F)cccc2F)nc1-c1ccc(F)cc1F was tested, and the “intracellular M.tb growth inhibition” value was -1.77 ± 10%. O=[N+]([O-])c1ccc(-c2nc(-c3ccc(F)cc3)c(-c3ccncc3)[nH]2)cc1 was tested, and the “intracellular M.tb growth inhibition” value was 36.6 ± 3.6%. For Nc1ncnc2c1c(-c1cccc(OCc3ccccc3)c1)cn2C1CC(CN2CCC2)C1 (stereo unspecified), the “intracellular M.tb growth inhibition” value was -22.8 ± 12%. N#C/C(=C\c1ccc(O)c(O)c1)C(=O)Nc1ccccc1 was tested, and the “intracellular M.tb growth inhibition” value was -35.4 ± 5.2%. For NS(=O)(=O)c1ccc(Nc2nc(OCC3CCCCC3)c3[nH]cnc3n2)cc1, the “intracellular M.tb growth inhibition” value was 15.4 ± 41%. In the case of C[C@@H](N)[C@H]1CC[C@H](C(=O)Nc2ccncc2)CC1, the “intracellular M.tb growth inhibition” value is reported as -59.3 ± 110%. COc1cc2ncn(-c3cc(OCc4ccccc4C(F)(F)F)c(C(N)=O)s3)c2cc1OC was tested, and the “intracellular M.tb growth inhibition” value was 38.7 ± 14%. In the case of CC[C@@H]1/C=C(\C)C[C@H](C)C[C@H](OC)[C@H]2O[C@@](O)(C(=O)C(=O)N3CCCC[C@H]3C(=O)O[C@H](/C(C)=C/[C@@H]3CC[C@H](Cl)[C@H](OC)C3)[C@H](C)[C@@H](O)CC1=O)[C@H](C)C[C@@H]2OC [Pimecrolimus], the “intracellular M.tb growth inhibition” value is reported as 45.4 ± 4.6%. With CN1CCC(COc2cnc(-c3cccc(Cn4nc(-c5cccc(C#N)c5)ccc4=O)c3)nc2)CC1 the “intracellular M.tb growth inhibition” value was 48.3 ± 68%. For Cc1ccc(-n2nc(C(C)(C)C)cc2NC(=O)Nc2ccc(OCCN3CCOCC3)c3ccccc23)cc1, the “intracellular M.tb growth inhibition” value was -1.53 ± 2.2%. For COc1cc2ncnc(Nc3ccc(Cl)cc3F)c2cc1OC, the “intracellular M.tb growth inhibition” value was 48.4 ± 20%. For Cn1cnc2c(F)c(Nc3ccc(Br)cc3Cl)c(C(=O)NOCCO)cc21, the “intracellular M.tb growth inhibition” value was 6.79 ± 5.7%. CC(C)(C)c1nc2c3cc[nH]c(=O)c3c3cc(F)ccc3c2[nH]1 [Merck-5] was tested, and the “intracellular M.tb growth inhibition” value was -268 ± 290%. For O=C1NC(=O)/C(=C/c2ccc3c(c2)OC(F)(F)O3)S1, the “intracellular M.tb growth inhibition” value was 42.5 ± 35%. With CC(C)n1nc(-c2cc3cc(O)ccc3[nH]2)c2c(N)ncnc21 the “intracellular M.tb growth inhibition” value was 14.1 ± 20%. Cc1nc(N)sc1-c1ccnc(Nc2ccc(N3CCOCC3)cc2)n1 was tested, and the “intracellular M.tb growth inhibition” value was 13.1 ± 18%. With O=C1NCc2c1c1c3ccccc3[nH]c1c1[nH]c3ccccc3c21 the “intracellular M.tb growth inhibition” value was 37.2 ± 30%. With N#CC[C@H](C1CCCC1)n1cc(-c2ncnc3[nH]ccc23)cn1 the “intracellular M.tb growth inhibition” value was -157 ± 220%. FC(F)c1nc2ccccc2n1-c1nc(N2CCOCC2)nc(N2CCOCC2)n1 was tested, and the “intracellular M.tb growth inhibition” value was -26.3 ± 5.5%. With Cc1ccc(F)c(NC(=O)Nc2ccc(-c3cccc4[nH]nc(N)c34)cc2)c1 the “intracellular M.tb growth inhibition” value was -14.6 ± 21%. COCC(=O)NC/C=C/c1ccc2ncnc(Nc3ccc(Oc4ccc(C)nc4)c(C)c3)c2c1 was tested, and the “intracellular M.tb growth inhibition” value was 5.71 ± 95%. O=C(O)c1ccc(-c2c[nH]c3ncc(-c4ccccc4)cc23)cc1C1CCCC1 was tested, and the “intracellular M.tb growth inhibition” value was -23.5 ± 47%. In the case of COc1cc2nccc(Oc3ccc(NC(=O)C4(C(=O)Nc5ccc(F)cc5)CC4)cc3)c2cc1OC, the “intracellular M.tb growth inhibition” value is reported as 94.8 ± 23%. For COc1cc2nccc(Oc3ccc(NC(=O)Nc4cc(C)on4)c(Cl)c3)c2cc1OC, the “intracellular M.tb growth inhibition” value was -5.89 ± 83%. With Cn1cc(-c2ccc3nnc(Sc4ccc5ncccc5c4)n3n2)cn1 the “intracellular M.tb growth inhibition” value was -164 ± 130%. For COc1ccc(CNC(=O)Nc2ncc([N+](=O)[O-])s2)cc1, the “intracellular M.tb growth inhibition” value was 20.1 ± 28%. For CCCCCCCC(=O)OCCOC(=O)CCCCCCC [Dioctanoylglycol], the “intracellular M.tb growth inhibition” value was 0.763 ± 3%. With COc1cc2c(N3CCN(C(=O)Nc4ccc(OC(C)C)cc4)CC3)ncnc2cc1OCCCN1CCCCC1 the “intracellular M.tb growth inhibition” value was 53 ± 8%. With O=C(Nc1nc2ccccc2n1CCN1CCOCC1)c1cccc([N+](=O)[O-])c1 [IRAK-1/4 Inhibitor I] the “intracellular M.tb growth inhibition” value was 13.1 ± 7.2%. For Cn1c2ccccc2c2c3c(c4c5ccccc5n(CCC#N)c4c21)CNC3=O, the “intracellular M.tb growth inhibition” value was -29.9 ± 36%. For O=S(=O)(NCCNC/C=C/c1ccc(Br)cc1)c1cccc2cnccc12 [H 89 dihydrochloride], the “intracellular M.tb growth inhibition” value was 70.3 ± 6.1%. With Nc1cc(N)c(N)cc1N [FAK Inhibitor 14] the “intracellular M.tb growth inhibition” value was 6.73 ± 56%. In the case of O=C(Nc1cc(C(F)(F)F)cc(C(F)(F)F)c1)c1cc(Cl)ccc1O, the “intracellular M.tb growth inhibition” value is reported as 64.7 ± 16%.
